These results are taken from PubChem BioAssay (NCATS).

Unmarked numbers belong to inactive results. Records with an inconclusive call do not appear. The source made the active and inactive calls. Unless noted, the call rests on the fitted dose curve; in most records, active means well fitted curve in the direction sought with a large enough effect; inconclusive means small, poorly fitted or top-dose-only effect, or another doubt; inactive means no such curve, though single readings can be large; an effect the other way counts as inactive or inconclusive.

Test [1] deals with MKL-2. Kind of test: qHTS assay to identify novel small-molecules to repurpose for Merkel cell carcinoma treatment (AID 1296009). Further: nearly all actives have a fitted effect of over 60% in size. Further: potency means the concentration at half of the fitted maximal effect. On activity change, negative = cytotoxicity: on the % scale 0 is the no-effect control and ±100 the full control effect. The settings on record: MCC and control cell lines, CellTiter-Glo viability, 72 h; series mostly up to 46 µM. The gist of the method: (§1)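 Dose-response viability screen; 72 hr exposure at 37 degree celsius; CellTiter-Glo added, 10 min room temperature, luminescence read; RLUs scaled between no-cell and DMSO wells.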
(qHTS replaces the single test concentration by a dilution series.)

The test system of test [2] is UISO. The description is as above. The note with it: MCC and control cell lines, CellTiter-Glo viability, 72 h; series mostly up to 46 µM. The procedure, abridged:
as §1

For test [3], the system named is WaGa. The test is described as above. The note with it: MCC and control cell lines, CellTiter-Glo viability, 72 h; series mostly up to 46 µM. The procedure, abridged:
as §1
On the technique in general: Cellular ATP, detected with luciferase, serves as a proxy for viable cell number.

Test [4] deals with Es-2. The experiment in a line: Primary qHTS to identify gynecologic anti-cancer compounds using libraries of approved drugs and bioactive compounds (AID 1345084). Further: on the % scale 0 is the no-effect control and ±100 the full control effect; nearly all actives have a fitted effect of over 55% in size. The settings on record: Gynecologic cancer cell panel viability, ATPlite luminescence, 48 h; series mostly up to 57.5 µM. The gist of the method:
(§2)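 Measured: luminescence after ATPlite addition (15 min, RT). Exposure: 48 h, 37 C, 5% CO2.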

Test [5] relates to HeLa. The test is described as above. The settings on record: Gynecologic cancer cell panel viability, ATPlite luminescence, 48 h; series mostly up to 57.5 µM. The gist of the method:
as §2

The subject of test [6] is Hek293T. The description is as above. The note with it: Gynecologic cancer cell panel viability, ATPlite luminescence, 48 h, control line for the selectivity index; series mostly up to 57.5 µM. The gist of the method:
as §2

In test [7] the test system is astro. The experiment in a line: Drug repurposing screens with cells derived from glioblastoma tumor samples (AID 1345199). Further: on the % scale 0 is the no-effect control and ±100 the full control effect; nearly all actives have a fitted effect of over 40% in size. The settings on record: viability, ATP luminescence, 48 h; series mostly up to 91.6 µM. The procedure, abridged:
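Primary testing used CD133+ neurospheres from four GBM patients, seven concentrations, 48 h exposure and ATP-based viability; confirmation added three slower-growing patient lines.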

The target of test [8] is Nuclear receptor subfamily 1 group I member 2 (Rattus norvegicus) (UniProt Q9R1A7). Kind of test: qHTS assay for small molecule activators of the rat pregnane X receptor (rPXR) signaling pathway (AID 651751; call rule not given here; further: 0% is about no effect). The settings on record: rPXR reporter cells, luciferase (One-Glo), 24 h.
The test system of test [9] is NIH3T3. Kind of test: qHTS assay to identify novel small-molecules to repurpose for Merkel cell carcinoma treatment (AID 1296009). Further: nearly all actives have a fitted effect of over 60% in size. Further: potency means the concentration at half of the fitted maximal effect. On activity change, negative = cytotoxicity: on the % scale 0 is the no-effect control and ±100 the full control effect. The note with it: MCC and control cell lines, CellTiter-Glo viability, 72 h; at 44.8 µM (top of the series) unless noted. The procedure, abridged:
as §1

The test system of test [10] is C33A. Kind of test: Primary qHTS to identify gynecologic anti-cancer compounds using libraries of approved drugs and bioactive compounds (AID 1345084). Further: on the % scale 0 is the no-effect control and ±100 the full control effect; nearly all actives have a fitted effect of over 55% in size. The note with it: Gynecologic cancer cell panel viability, ATPlite luminescence, 48 h; series mostly up to 57.5 µM. The gist of the method: as §2
In test [11] the test system is CAOV3. Described as above. The note with it: Gynecologic cancer cell panel viability, ATPlite luminescence, 48 h; series mostly up to 57.5 µM. The procedure, abridged:
as §2

The test system of test [12] is CASKI. The description is as above. The settings on record: Gynecologic cancer cell panel viability, ATPlite luminescence, 48 h; series mostly up to 57.5 µM. The gist of the method: as §2
The subject of test [13] is JEG-3. The test is described as above. The note with it: Gynecologic cancer cell panel viability, ATPlite luminescence, 48 h; series mostly up to 57.5 µM. The gist of the method:
as §2

Test [14] has as its system OV90. Described as above. The note with it: Gynecologic cancer cell panel viability, ATPlite luminescence, 48 h; series mostly up to 57.5 µM. The gist of the method:
as §2

For test [15], the system named is PA-1. The test is described as above. The note with it: Gynecologic cancer cell panel viability, ATPlite luminescence, 48 h; series mostly up to 57.5 µM. The gist of the method:
as §2

For test [16], the system named is SKOV3. Described as above. The settings on record: Gynecologic cancer cell panel viability, ATPlite luminescence, 48 h; series mostly up to 57.5 µM. The procedure, abridged:
as §2

Test [17] relates to Tov-21-G. The description is as above. The settings on record: Gynecologic cancer cell panel viability, ATPlite luminescence, 48 h; series mostly up to 57.5 µM. The gist of the method:
as §2

Test [18] relates to Tov112D. Described as above. The note with it: Gynecologic cancer cell panel viability, ATPlite luminescence, 48 h; series mostly up to 57.5 µM. The procedure, abridged:
as §2

Nuclear receptor subfamily 1 group I member 2 (Rattus norvegicus), sequence (Q9R1A7 whole entry, looked up): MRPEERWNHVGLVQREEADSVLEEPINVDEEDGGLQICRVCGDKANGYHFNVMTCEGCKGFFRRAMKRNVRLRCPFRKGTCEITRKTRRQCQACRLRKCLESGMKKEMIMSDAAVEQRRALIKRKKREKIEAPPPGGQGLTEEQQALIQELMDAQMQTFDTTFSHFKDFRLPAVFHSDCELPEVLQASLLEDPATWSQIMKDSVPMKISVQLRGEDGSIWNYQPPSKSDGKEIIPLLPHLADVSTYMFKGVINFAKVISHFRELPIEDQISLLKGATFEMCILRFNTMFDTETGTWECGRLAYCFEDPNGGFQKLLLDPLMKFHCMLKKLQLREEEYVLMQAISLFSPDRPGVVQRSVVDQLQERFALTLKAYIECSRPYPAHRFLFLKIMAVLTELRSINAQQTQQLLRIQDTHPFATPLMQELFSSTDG

On to `Cc1ccc(N)cc1O`, for which the Potency in [1] is 6.11 µM (active); in test [2], 24.3 µM (active); in test [3], 6.11 µM (active). In addition, the Potency result in [4], in test [5], in test [6] and in test [7] was “inactive” each time. Moreover, the max response in test [8] is 0.897%.

On to `C[C@H](C(=O)NC1CCCC1)N(C(=O)Cn1nnc(-c2ccc3c(c2)OCO3)n1)C1CCCCC1`, for which, in test [9], the molecule was called inactive. The Potency result in test [10], in [11], in test [12], in test [4], in test [5] and in test [6] was “inactive” in each case. Also, the Potency entry in [13], in test [14], in test [15], in [16], in test [17] and in [18] was “inactive” throughout.

In the case of `CC1CCC2(OC1)OC1CC3C4CCC5C[C@@H](O[C@@H]6O[C@H](CO[C@@H]7OC[C@@H](O)[C@H](O)[C@H]7O)[C@H](O)[C@H](O)[C@H]6O)CC[C@]5(C)C4CC[C@]3(C)C1C2C` (stereo partly specified), the outcome in [9] is “inactive [at 17.4 µM]”. Besides, the Potency result in test [10], in test [11], in test [12], in test [4], in [5] and in test [6] was “inactive” each time. Also, the Potency entry in test [13], in [14], in test [15], in test [16], in test [17] and in test [18] was “inactive” in each case.

Regarding `CC1(C)CC[C@]2(C(=O)O[C@@H]3O[C@H](CO)[C@@H](O)[C@H](O)[C@H]3O)CC[C@]3(C)C(=CCC4[C@@]5(C)CC[C@H](O[C@@H]6O[C@H](C(=O)O)[C@@H](O)[C@H](O[C@@H]7O[C@H](CO)[C@H](O)[C@H](O)[C@H]7O)[C@H]6O)C(C)(C)C5CC[C@]43C)C2C1` (stereo partly specified), in test [9], the outcome was “inactive [at 9.27 µM]”. The activity change, negative = cytotoxicity was -1.04% [at 11.6 µM] in [10]; 0.89% [at 11.6 µM] in test [11]; -0.547% [at 11.6 µM] in test [12]; -0.756% [at 11.6 µM] in test [4]; -6.39% [at 11.6 µM] in test [5]; 7.67% [at 11.6 µM] in test [6]. Also, the activity change, negative = cytotoxicity in test [13] was 4.29% [at 11.6 µM]; in test [14], 1.32% [at 11.6 µM]; in test [15] it was -14.7% [at 11.6 µM]; in test [16], 12.6% [at 11.6 µM]; in [17] it was -0.142% [at 11.6 µM]; in [18], -2.13% [at 11.6 µM].

Turning to `COc1cc2c3c(cc4ccccc4c3c1O)NC2=O`, in [9], the call was inactive. The Potency result in test [10], in test [11], in [12], in test [4], in [5] and in [6] was “inactive” throughout. For the same molecule, the Potency result in [13], in test [14], in test [15], in test [16], in test [17] and in [18] was “inactive” in each case.

For `CCOCCOC(=O)/C=C/c1ccc(OC)cc1`, the Potency entry in test [1], in test [2], in test [3], in test [10], in test [11] and in test [12] was “inactive” each time. The Potency entry in test [4], in [5], in [6], in [13], in test [14] and in test [15] was “inactive” each time. Also, the Potency result in [16], in test [17] and in test [18] was “inactive” in each case.

`COc1cc(O)c2c(c1)C1=C[C@H](O)[C@@H](O)C[C@]1(C)OC2=O`: the outcome in [9] was inactive. In addition, the Potency result in test [10], in test [11], in test [12], in [4], in test [5] and in test [6] was “inactive” throughout. The Potency result in test [13], in test [14], in test [15], in [16], in test [17] and in test [18] was “inactive” in each case.

For the molecule `O=C(O)c1c(O)c(-c2ccccc2)nc2ccccc12`, the Potency result in test [1], in test [2], in test [3], in test [10], in test [11] and in test [12] was “inactive” in each case. For the same molecule, the Potency result in test [4], in test [5], in test [6], in test [13], in test [14] and in test [15] was “inactive” throughout. In addition, the Potency result in test [16], in test [17] and in [18] was “inactive” throughout. For the same molecule, in [9], the outcome was inactive.

As to `CCCC(=O)O[C@@H]1[C@@H]2[C@@H](OC(C)=O)[C@]3(C)C(=O)[C@H]4[C@@H](OC(C)=O)C(C)(C)C[C@H]4[C@]3(C)C(=O)[C@@]2(OC(C)=O)C[C@@H]1C`, the outcome in [9] is “inactive [at 17.4 µM]”. Moreover, the Potency entry in test [10], in test [11], in test [12], in test [4], in [5] and in test [6] was “inactive” each time. Besides, the Potency result in [13], in [14], in [15], in test [16], in test [17] and in [18] was “inactive” each time.

`CC(NC(=O)C(O)C(C)C)C(=O)NC1C(=O)N(C)CCc2ccccc21` (stereo unspecified): in test [9], the result was inactive. The Potency result in [10], in test [11], in test [12], in [4], in test [5] and in test [6] was “inactive” throughout. The Potency result in [13], in test [14], in [15], in test [16], in test [17] and in test [18] was “inactive” each time.

As to `CC1(C)CC[C@]2(C(=O)O)CC[C@]3(C)C(=CCC4[C@@]5(C)CC[C@H](O[C@@H]6O[C@H](CO)[C@@H](O)[C@H](O)[C@H]6O[C@@H]6O[C@H](CO)[C@@H](O)[C@H](O)[C@H]6O)[C@@](C)(CO)C5CC[C@]43C)[C@@H]2C1` (stereo partly specified), in test [9], the outcome is “inactive [at 17.4 µM]”. The Potency entry in test [10], in test [11], in [12], in test [4], in test [5] and in [6] was “inactive” each time. Moreover, the Potency result in test [13], in test [14], in [15], in [16], in [17] and in [18] was “inactive” throughout.

Take `C=CC(C)(O)C(O)CC1C(C)(O)C(O)C(O)C2C(C)(C)CCCC21C` (stereo unspecified): in test [9], the molecule was called inactive. In addition, the Potency entry in test [10], in [11], in [12], in test [4], in test [5] and in test [6] was “inactive” throughout. For the same molecule, the Potency result in [13], in test [14], in [15], in test [16], in [17] and in test [18] was “inactive” in each case.
